PubChem BioAssay (Tox21)
“And” between values parts separate entries of the source, which are not always exact repeats. Equal values may be shown once. Results filed as inconclusive are left out. Where a structure was tested more than once in an assay, its records may differ in their call. The source made the active and inactive calls. Unless noted, calls follow the shape of the dose curve; as a rule, active = well fitted curve in the direction sought with a large enough effect in the repeat runs; inconclusive = weak or mixed curves; inactive = no such curve, though single readings can be large; an effect the other way counts as inactive or inconclusive.

Experiments:
[1] = qHTS RealTime-Glo MT Cell Viability Assay in HEK293 cells - 0 hour (AID 1224880); also: top concentration of the series differs between compounds; nearly all actives have a fitted effect of over 45% in size
Outline: (§1)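 HEK293 cells mixed with RealTime-Glo reagents (NanoLuc plus cell-permeant prosubstrate) at 600 cells/well, preincubated 5 h at 37 C/5% CO2, then given 23 nL compound in DMSO. Nonlytic luminescence from viable cells was read at 0, 8, 16, 24, 32 and 40 h.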

[2] = A CellTox Green Cytotoxicity Assay to monitor cytotoxicity in HEK293 cells - 32 hour (AID 1224881); also: nearly all actives have a fitted effect of over 40% in size
Outline: (§2)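 HEK293 cells premixed with CellTox Green dye were seeded at 600 cells/well and left 5 h at 37 C/5% CO2 before pin transfer of 23 nL compound in DMSO. Fluorescence from dye bound to dead-cell DNA was read during 40 h treatment.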

[3] = A CellTox Green Cytotoxicity Assay to monitor cytotoxicity in HepG2 cells - 0 hour (AID 1224882); also: nearly all actives have a fitted effect of over 35% in size
Outline: (§3)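 HepG2 cells were seeded together with the CellTox Green dye at 600 cells/well, left 5 h at 37 C/5% CO2, then given compounds in DMSO. Fluorescence from dye bound to dead-cell DNA was read repeatedly over 40 h of treatment at 37 C.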

[4] = A CellTox Green Cytotoxicity Assay to monitor cytotoxicity in HepG2 cells - 32 hour (AID 1224883); also: nearly all actives have a fitted effect of over 50% in size; also: potency is read from the fitted curve at half-maximal effect
Outline: as §3

[5] = A CellTox Green Cytotoxicity Assay to monitor cytotoxicity in HEK293 cells - 8 hour (AID 1224884); also: nearly all actives have a fitted effect of over 35% in size
Outline: as §2

[6] = qHTS RealTime-Glo MT Cell Viability Assay in HepG2 cells - 16 hour (AID 1224885); also: nearly all actives have a fitted effect of over 50% in size
Outline: (§4)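 Cell number in HepG2 cultures estimated from NanoLuc luminescence generated by metabolic reduction of a prosubstrate by living cells. The homogeneous, nonlytic format allowed repeated reads at 0, 8, 16, 24, 32 and 40 h of compound exposure.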

[7] = qHTS RealTime-Glo MT Cell Viability Assay in HEK293 cells - 24 hour (AID 1224886); also: top concentration of the series differs between compounds; nearly all actives have a fitted effect of over 50% in size
Outline: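 Homogeneous bioluminescent viability format in HEK293 cells (600 cells/well). Following 5 h at 37 C/5% CO2, 23 nL compound was pintooled; the signal was measured repeatedly during 40 h incubation.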

[8] = qHTS RealTime-Glo MT Cell Viability Assay in HEK293 cells - 8 hour (AID 1224887); also: top concentration of the series differs between compounds; nearly all actives have a fitted effect of over 50% in size
Outline: as §1

[9] = A CellTox Green Cytotoxicity Assay to monitor cytotoxicity in HEK293 cells - 16 hour (AID 1224888); also: nearly all actives have a fitted effect of over 35% in size
Outline: as §2

[10] = qHTS RealTime-Glo MT Cell Viability Assay in HepG2 cells - 0 hour (AID 1224889); also: nearly all actives have a fitted effect of over 50% in size
Outline: as §4

[11] = A CellTox Green Cytotoxicity Assay to monitor cytotoxicity in HepG2 cells - 8 hour (AID 1224890); also: nearly all actives have a fitted effect of over 45% in size
Outline: as §3

[12] = qHTS assay to identify small molecule antagonists of the androgen receptor (AR) signaling pathway using the MDA cell line in the presence of 0.5 nM R1881 - cell viability counter screen (AID 1259242); also: nearly all actives have a fitted effect of over 45% in size
Outline: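 MDA-kb2 cells (human breast carcinoma, stably carrying MMTV-luciferase reporter) were exposed to compounds with 0.5 nM R1881 (final) for 16 hr at 37C, 0% CO2; viability then read as live-cell protease fluorescence (CellTiter-Fluor, 30 min) in the same wells.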

[13] = qHTS assay to identify small molecule phospholipidosis (PLD) inducers (AID 1259344; active = well fitted curve in the direction sought with a large enough effect; an effect the other way counts as inactive or inconclusive; also: potency is read from the fitted curve at half-maximal effect)
Outline: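 HepG2 cells grown on collagen I take up LipidTOX Red while exposed to compound for 24 h; after fixation they are imaged at 20x and pit metrics are extracted.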

[14] = qHTS assay to identify small molecule HDAC inhibitors (AID 1259364); also: nearly all actives have a fitted effect of over 45% in size; also: potency is read from the fitted curve at half-maximal effect
Outline: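 Wild-type HCT-116 cells were plated overnight, exposed to compounds for 2 h at 37 °C, then given HDAC-Glo class I/II luminogenic reagent for 30 min at room temperature before luminescence was read.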

[15] = qHTS assay to identify small molecule HDAC inhibitors - cell viability counter screen (AID 1259365)
Outline: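 CellTiter-Glo luminescence (30 min, room temperature) reported viability after a 2 h compound exposure at 37 C. Cells: wild-type HCT-116, 1,500 per well, seeded the night before.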

[16] = qHTS assay to identify small molecule agonists of the sonic hedgehog signaling (Shh) pathway - cell viability counter screen (AID 1259366); also: nearly all actives have a fitted effect of over 50% in size
Outline: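 Cytotoxicity counter screen: CellTiter-Fluor reagent added after 23 h compound exposure, then 1 h at 37C and fluorescence read. Cells were 3T3 Gli1-Luc, seeded 2,000 per well and dosed 4 h post-plating.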

[17] = qHTS assay to identify small molecule antagonists of the estrogen receptor alpha (ER-alpha) signaling pathway using the BG1 cell line in the presence of 0.1 nM 17-beta-estradiol - cell viability counter screen (AID 1259241); also: nearly all actives have a fitted effect of over 40% in size
Outline: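 Cytotoxicity counter-screen: live-cell protease activity measured by fluorescence (30 min reagent step) in the same wells. Cells were VM7Luc4E2 with endogenous ER-alpha and ERE-driven luciferase, treated 22 hr at 37C alongside 0.1 nM 17beta-estradiol final.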

[18] = biological target: Androgen receptor (Homo sapiens) (UniProt P10275); test: qHTS assay to identify small molecule antagonists of the androgen receptor (AR) signaling pathway using the MDA cell line in the presence of 0.5 nM R1881 (AID 1259243); also: nearly all actives have a fitted effect of over 50% in size
Outline: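 MDA-kb2 human breast carcinoma cells carrying an MMTV-luciferase reporter (AR- and GR-responsive) were plated, rested 5 hr at 37C, dosed with compounds, then stimulated with 0.5 nM R1881 (final) for 16 hr; luminescence was read after ONE-Glo.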

[19] = biological target: Estrogen receptor (Homo sapiens) (UniProt P03372); test: qHTS assay to identify small molecule antagonists of the estrogen receptor alpha (ER-alpha) signaling pathway using the BG1 cell line in the presence of 0.1 nM 17-beta-estradiol (AID 1259244); also: nearly all actives have a fitted effect of over 50% in size
Outline: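 VM7Luc4E2 cells (endogenous full-length ER-alpha, stable 4xERE-luciferase) were grown 5 days in phenol red-free medium with charcoal-stripped FBS, then exposed 22 h at 37C to compounds plus 0.1 nM (final) 17beta-estradiol; ONE-Glo luminescence read-out.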

[20] = qHTS assay to identify small molecule antagonists of the sonic hedgehog signaling (Shh) pathway - cell viability counter screen (AID 1259367); also: nearly all actives have a fitted effect of over 55% in size
Outline: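 After a 4 hr settling period, 3T3 Gli1-Luc cells were treated with DMSO-dissolved chemicals and conditioned medium, kept 24 hr at 37C in 5% CO2, and assayed for viability by CellTiter-Fluor fluorescence following 1 hr reagent incubation.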

Measured: Potency

Chain of Androgen receptor (Homo sapiens) (P10275 whole entry, looked up): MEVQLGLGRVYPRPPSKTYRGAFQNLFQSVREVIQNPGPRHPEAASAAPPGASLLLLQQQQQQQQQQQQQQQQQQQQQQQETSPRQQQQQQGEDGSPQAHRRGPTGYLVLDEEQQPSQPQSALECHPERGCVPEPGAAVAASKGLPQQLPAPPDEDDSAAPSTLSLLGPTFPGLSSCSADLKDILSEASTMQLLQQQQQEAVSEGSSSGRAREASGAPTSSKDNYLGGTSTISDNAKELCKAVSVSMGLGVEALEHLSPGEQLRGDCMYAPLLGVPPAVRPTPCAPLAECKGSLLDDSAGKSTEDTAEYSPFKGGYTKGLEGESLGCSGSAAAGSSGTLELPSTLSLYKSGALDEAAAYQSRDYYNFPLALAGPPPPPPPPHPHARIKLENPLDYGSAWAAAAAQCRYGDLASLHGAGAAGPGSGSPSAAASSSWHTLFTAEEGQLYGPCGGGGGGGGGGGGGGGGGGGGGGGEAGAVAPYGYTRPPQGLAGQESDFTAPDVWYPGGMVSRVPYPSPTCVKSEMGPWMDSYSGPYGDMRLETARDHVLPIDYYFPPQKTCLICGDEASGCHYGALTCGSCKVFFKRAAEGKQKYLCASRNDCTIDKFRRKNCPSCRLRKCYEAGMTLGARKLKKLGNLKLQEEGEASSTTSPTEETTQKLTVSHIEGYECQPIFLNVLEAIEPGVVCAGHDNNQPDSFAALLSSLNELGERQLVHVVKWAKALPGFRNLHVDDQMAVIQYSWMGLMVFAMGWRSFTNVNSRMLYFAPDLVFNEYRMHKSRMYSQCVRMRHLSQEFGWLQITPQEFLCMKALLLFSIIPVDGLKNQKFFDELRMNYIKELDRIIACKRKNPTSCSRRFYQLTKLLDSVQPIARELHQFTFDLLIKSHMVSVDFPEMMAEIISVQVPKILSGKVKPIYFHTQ
Chain of Estrogen receptor (Homo sapiens) (P03372 whole entry, looked up): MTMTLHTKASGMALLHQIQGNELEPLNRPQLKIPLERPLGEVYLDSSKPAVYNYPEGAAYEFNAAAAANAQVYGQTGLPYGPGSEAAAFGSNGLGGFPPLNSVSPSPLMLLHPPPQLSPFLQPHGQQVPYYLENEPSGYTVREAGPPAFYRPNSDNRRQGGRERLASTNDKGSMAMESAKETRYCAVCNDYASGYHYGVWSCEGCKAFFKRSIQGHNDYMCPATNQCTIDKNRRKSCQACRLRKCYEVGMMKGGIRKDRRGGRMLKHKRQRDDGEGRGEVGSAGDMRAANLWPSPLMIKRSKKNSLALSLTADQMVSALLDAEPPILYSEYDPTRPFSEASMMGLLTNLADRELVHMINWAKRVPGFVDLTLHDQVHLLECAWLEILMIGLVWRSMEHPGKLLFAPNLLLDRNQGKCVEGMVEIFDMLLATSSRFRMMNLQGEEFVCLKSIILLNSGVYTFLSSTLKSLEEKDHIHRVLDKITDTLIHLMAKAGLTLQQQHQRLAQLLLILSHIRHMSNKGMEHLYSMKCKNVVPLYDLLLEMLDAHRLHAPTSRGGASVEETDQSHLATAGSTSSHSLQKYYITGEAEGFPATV

O=C(O)Cc1ccccc1
not listed: [17] | [18] | [19] | [20]
inactive: all other assays above

O=C(O)COc1ccccc1
not listed: [12] | [18] | [19] | [20]
inactive: all other assays above

c1ccc2c(c1)CCCC2
not listed: [13] | [17]
inactive: all other assays above

Sc1ccccc1
inactive and 43.6 µM (active): [4]
not listed: [13] | [17] | [18] | [19] | [20]
inactive: all other assays above

COP(=S)(OC)SCN1C(=O)c2ccccc2C1=O
not listed: [12] | [18] | [19]
inactive: all other assays above

Cc1ccccc1N
not listed: [12] | [13] | [18] | [19]
inactive: all other assays above

CCOP(=S)(OCC)Oc1ccc([N+](=O)[O-])cc1
not listed: [12] | [13] | [18] | [19]
inactive: all other assays above

CN(C)NC(=O)CCC(=O)O
not listed: [12] | [13] | [18] | [19] | [20]
inactive: all other assays above

CC[N+](=O)[O-]
not listed: [12] | [13] | [18] | [19] | [20]
inactive: all other assays above

OCCCCO
not listed: [12] | [13] | [18] | [19] | [20]
inactive: all other assays above

CC(=O)/C=C/c1ccccc1
not listed: [13] | [17] | [18] | [19] | [20]
inactive: all other assays above

NNc1ccccc1
not listed: [17] | [18] | [19] | [20]
inactive: all other assays above

O=C(O)CCCc1ccc(N(CCCl)CCCl)cc1
not listed: [12] | [18]
inactive: all other assays above

Cc1cccc(C)c1N
not listed: [12] | [13] | [18] | [20]
inactive: all other assays above

CN(C)C(=O)Cl
not listed: [12] | [13] | [18] | [20]
inactive: all other assays above

C[C@]12CC[C@H](O)CC1=CC[C@@H]1[C@@H]2CC[C@]2(C)C(=O)CC[C@@H]12
active: [13] 10 µM
not listed: [12] | [18] | [19] | [20]
inactive: all other assays above

O=C(O)c1cc(Oc2ccc(C(F)(F)F)cc2Cl)ccc1[N+](=O)[O-]
not listed: [12] | [18] | [19] | [20]
inactive: all other assays above

Cc1cc(Cl)ccc1OC(C)C(=O)O (stereo not given)
not listed: [12] | [13] | [18] | [19]
inactive: all other assays above

C[C@H]1C(=O)O[C@@H]2CCN3CC=C(COC(=O)[C@](C)(O)[C@]1(C)O)[C@H]23
not listed: [12] | [18] | [19] | [20]
inactive: all other assays above

Cc1cccc(C)c1NC(=O)CN1CCCC1=O
not listed: [17] | [18] | [19]
inactive: all other assays above

C=CC(=O)OCCCCCC(C)C
not listed: [13] | [17] | [19]
inactive: all other assays above

O=[N+]([O-])c1cc([As](=O)(O)O)ccc1O
not listed: [12] | [18] | [19] | [20]
inactive: all other assays above

COC(=O)Nc1cccc(OC(=O)Nc2cccc(C)c2)c1
active: [4] 49 µM | [14] 27.3 µM and 30.6 µM
not listed: [12] | [13] | [18] | [19]
inactive: all other assays above

Oc1ccc(Cl)cc1
not listed: [12] | [18] | [19]
inactive: all other assays above

N#Cc1ccccn1
not listed: [12] | [13] | [18] | [19]
inactive: all other assays above

CNC(=O)O/N=C/C(C)(C)SC
not listed: [12] | [13] | [18] | [20]
inactive: all other assays above

OCC(O)CCl (stereo not given)
not listed: [12] | [13] | [18] | [19]
inactive: all other assays above

CN1C(=O)CCS(=O)(=O)C1c1ccc(Cl)cc1 (stereo not given)
not listed: [17] | [18] | [19]
inactive: all other assays above

Nc1cc(Cl)cc(Cl)c1
not listed: [13] | [17] | [18] | [19] | [20]
inactive: all other assays above

CCCCC(CC)C(=O)Cl (stereo not given)
not listed: [13] | [17] | [18] | [19] | [20]
inactive: all other assays above

FC(F)(F)c1ccc(Cl)cc1
not listed: [13] | [17] | [18] | [19]
inactive: all other assays above

CC(C)CCCCCCOC(=O)c1ccccc1C(=O)OCCCCCCC(C)C
not listed: [12] | [13] | [17] | [19]
inactive: all other assays above

OC[C@@H](O)[C@H]1O[C@@H]2O[C@H](C(Cl)(Cl)Cl)O[C@@H]2[C@H]1O
not listed: [12] | [17] | [18] | [20]
inactive: all other assays above
